Data from publication PMC6212790, “How bacterial xenogeneic silencer rok distinguishes foreign from self DNA in its resident genome”.
In all, about 33,000 sequences were measured (“e-score”: median about -0.037, highest 2% from about 0.34 on). Shown is part of a subset that was picked to be rich in the highest values.

Biological target: T1, GST-Rok (full length) (Bacillus subtilis subsp. subtilis str. …, UniProt O34857 1-191)
T1 sequence: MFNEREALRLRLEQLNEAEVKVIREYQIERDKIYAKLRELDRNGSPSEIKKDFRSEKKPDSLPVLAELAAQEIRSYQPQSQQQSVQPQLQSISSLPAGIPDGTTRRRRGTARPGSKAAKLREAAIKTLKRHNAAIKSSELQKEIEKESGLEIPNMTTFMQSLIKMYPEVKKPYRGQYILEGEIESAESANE
Assay: protein binding microarray; Rok is a gene silencer of Bacillus subtilis; high values mean tight binding
Conditions: protein: recombinant; tags: GST (pTH5325, pDEST15-Magic modified); dsDNA, one strand shown
Summary of the method: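 Each has a 25-mer constant primer and a 35-mer variable part from a de Bruijn sequence of order 10, covering every non-palindromic 8-mer at least 32 times (palindromic 16). Preference for each 8-mer is given as a rank-based, unitless enrichment score (E-score). Its range runs from 0.5 (most favored) to −0.5 (most disfavored).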

| Sequence | binding signal |
| --- | --- |
| GCCAAGTA | 0.107 E-score |
| AGACTACA | 0.0935 E-score |
| AGTAGTGA | 0.0919 E-score |
| CGGAAATC | 0.0575 E-score |
| TAACACTA | 0.284 E-score |
| CAGTAGTA | 0.343 E-score |
| AATACAAA | 0.206 E-score |
| GACTTTCA | -0.125 E-score |
| TACCGAAA | 0.225 E-score |
| CTTATACA | 0.283 E-score |
| ATGGTAGC | 0.287 E-score |
| CTATAGAA | 0.275 E-score |
| CAAGAAAA | -0.0182 E-score |
| ATACCATA | 0.286 E-score |
| CGTTCCAC | -0.021 E-score |
| AAAAAGTT | 0.0934 E-score |
| CTTATAGA | 0.112 E-score |
| CTCTACTA | 0.216 E-score |
| AAATACGA | 0.118 E-score |
| CAATTGTC | -0.0649 E-score |
| ACCGATAG | 0.0776 E-score |
| ATTAGATC | 0.293 E-score |

| Sequence | binding signal |
| --- | --- |
| GTACGGTA | 0.232 E-score |
| CCATGTAG | 0.271 E-score |
| ATAGTAAC | 0.366 E-score |
| CTAATCAA | 0.165 E-score |
| CGCGGTTA | -0.0283 E-score |
| CTAAGGGA | -0.154 E-score |
| GAACTACC | 0.338 E-score |
| GCAAAAAC | 0.0325 E-score |
| CGCCCAAC | -0.14 E-score |
| GTATAGTA | 0.316 E-score |
| AGCTAGTC | 0.078 E-score |
| CTATAGTA | 0.365 E-score |
| ATTTACAA | 0.368 E-score |
| GTGATTTA | 0.06 E-score |
| AGTAGAAC | 0.267 E-score |
| TATAGTAA | 0.389 E-score |
| GTAAGAAA | 0.327 E-score |
| AAATGATC | 0.143 E-score |
| ATGTAGTC | 0.162 E-score |
| AGTAGATG | 0.283 E-score |
| TAATGGTA | 0.387 E-score |
| AATATACA | 0.388 E-score |

| Sequence | binding signal |
| --- | --- |
| ACTACTGA | 0.323 E-score |
| ACCTTAAC | -0.0118 E-score |
| ATTATAGA | 0.353 E-score |
| ACGCCGAC | -0.196 E-score |
| ATGTAGTA | 0.403 E-score |
| CGCAAGCC | -0.112 E-score |
| AGGGTACG | -0.168 E-score |
| AGGTAGTA | 0.364 E-score |
| AGTAGAAA | 0.42 E-score |
| AGAACTAG | 0.298 E-score |
| CCGGTCAC | -0.153 E-score |
| ATACTATC | 0.378 E-score |
| TATAGAAA | 0.363 E-score |
| CGTTGAAG | 0.0718 E-score |
| TGAACTAA | 0.0469 E-score |
| TATGTAGA | 0.292 E-score |
| AGACTAAA | -0.0347 E-score |
| ATACATAG | 0.391 E-score |
| CTTTCTTC | -0.0764 E-score |
| AATAAATG | 0.295 E-score |
| CAGTTCTC | 0.00617 E-score |
| CCCTACTA | -0.0153 E-score |

| Sequence | binding signal |
| --- | --- |
| CGGTGTTC | -0.0645 E-score |
| ATTCCTAC | 0.201 E-score |
| ATATACAA | 0.389 E-score |
| AGAAGATG | 0.193 E-score |
| GCTACCAC | 0.188 E-score |
| GAACTATA | 0.289 E-score |
| AGCGGTAT | 0.321 E-score |
| AGCCGGAT | -0.184 E-score |
| CCAATCTA | 0.283 E-score |
| AGGTTAAT | 0.137 E-score |
| AACCCAAC | 0.212 E-score |
| ACAAATTG | -0.0361 E-score |
| AATATAGA | 0.365 E-score |
| AATTACTG | 0.191 E-score |
| ATATTTAA | 0.387 E-score |
| GAGCTGCA | -0.0813 E-score |
| ACAAATAC | 0.249 E-score |
| CAAATCTA | 0.377 E-score |
| AGAATATA | 0.296 E-score |
| ATTCGCAC | -0.0552 E-score |
| ATCGATAC | 0.213 E-score |
| ATCAATGA | 0.0966 E-score |
